# TDP1 block = blocks human tyrosyl-DNA phosphodiesterase 1; Q9NUW8; actives 0.28% (n = 350,000); recombinant TDP1, AlphaScreen DNA substrate cleavage; Potency, µM (top dose mostly 130 µM), for the others: at the highest dose activity change, negative = inhibition, hits mostly inhibitors; also: potency is read from the fitted curve at half-maximal effect; % is scaled to controls: 0 for no effect and ±100 for the full control effect; nearly all actives have a fitted effect of over 40% in size
# Target sequence (Q9NUW8 whole entry, looked up): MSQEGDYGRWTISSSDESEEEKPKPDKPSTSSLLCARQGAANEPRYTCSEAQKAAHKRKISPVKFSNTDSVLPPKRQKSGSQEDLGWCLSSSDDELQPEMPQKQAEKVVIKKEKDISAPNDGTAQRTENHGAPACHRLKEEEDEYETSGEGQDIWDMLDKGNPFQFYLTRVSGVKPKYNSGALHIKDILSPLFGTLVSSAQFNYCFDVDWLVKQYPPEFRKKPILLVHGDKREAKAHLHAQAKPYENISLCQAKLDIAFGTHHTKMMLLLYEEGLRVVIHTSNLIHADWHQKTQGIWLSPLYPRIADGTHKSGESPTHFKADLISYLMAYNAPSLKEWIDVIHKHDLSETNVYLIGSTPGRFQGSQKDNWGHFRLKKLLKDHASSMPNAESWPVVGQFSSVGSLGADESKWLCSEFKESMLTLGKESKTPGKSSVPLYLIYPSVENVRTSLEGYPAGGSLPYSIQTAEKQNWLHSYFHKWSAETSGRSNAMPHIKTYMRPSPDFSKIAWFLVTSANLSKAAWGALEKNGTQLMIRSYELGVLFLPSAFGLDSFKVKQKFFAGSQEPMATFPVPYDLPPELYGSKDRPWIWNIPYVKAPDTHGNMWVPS
#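 Signal: AlphaScreen proximity between streptavidin donor and anti-FITC acceptor beads on intact substrate. Reaction: Tdp1 1 nM, substrate 15 nM final, 5 min RT after 15 min compound preincubation.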
# DT40 TDP1 no CPT = qHTS for Inhibitors of human tyrosyl-DNA phosphodiesterase 1 (TDP1): qHTS in cells in absence of CPT; DT40 Tdp1-/- hTDP1 cells, no CPT, ATP luminescence, 48 h; Potency, µM (series often up to 46.2 µM), without a hit: at the highest dose activity change, negative = growth inhibition, actives largely listed as inhibitors; actives 15% (n = 420,000); AID 686978, 2013; also: potency is read from the fitted curve at half-maximal effect; % is scaled to controls: 0 for no effect and ±100 for the full control effect; nearly all actives have a fitted effect of over 55% in size
#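 Readout: luminescence from CellTiter-Glo after 30 min in the dark at RT. Cells: DT40 Tdp1-/- with stable hTDP1, 400/well. Exposure: compounds alone, ≥48 hr, 37 °C.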
# IL-1B inflam inh = inflammasome signaling inhibition, IL-1 beta readout. THP-1 LPS/ATP IL-1B secretion, AlphaLISA, 16 h; stronger effect = lower value. activity change, % at 57.5 µM. actives 4.7% (n = 360,000). AID 743279; in the data active = activity change below about -50%; inconclusive = mostly about -30% to -49%; also: % is scaled to controls: 0 for no effect and ±100 for the full control effect
#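 THP-1 cells pretreated 1 hr with compounds (up to 57.5 uM final), then stimulated with LPS (250 ng/mL final) plus ATP (1.25 mM final); secreted IL-1B measured by AlphaLISA after 16 hr, decreased signal indicating inhibition.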
# TDP1 cell CPT = DT40-hTDP1 cell growth loss with CPT. AID 686979. actives 12% (n = 420,000). chicken DT40 Tdp1-/-;hTDP1 cells + 20 nM CPT, ATP luminescence, 48 h. Potency, µM (series often up to 46.2 µM), inactives show at the highest dose activity change, negative = growth inhibition, actives largely listed as inhibitors; also: potency is read from the fitted curve at half-maximal effect; % is scaled to controls: 0 for no effect and ±100 for the full control effect; nearly all actives have a fitted effect of over 55% in size
#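 Chicken DT40 Tdp1-/- cells complemented with human TDP1, 400 cells/well, exposed to compounds plus 20 nM camptothecin for at least 48 h at 37 C; viability read as ATP content by CellTiter-Glo luminescence.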
# TGFb inhibitor = blocks TGF-b signaling | Potency, µM (titrated, usually from 46.1 µM), for inactives: at the top dose activity, negative = inhibition, usual class: inhibitors | HepG2 CAGA-GFP TGF-b/SMAD3 reporter, GFP fluorescence, 18 h; TGF-beta stimulated, 500 pg/mL final | actives 1.2% (n = 410,000) | AID 588855; also: potency is read from the fitted curve at half-maximal effect; % is scaled to controls: 0 for no effect and ±100 for the full control effect; nearly all actives have a fitted effect of over 65% in size
#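 Using HEPG2 CAGA-GFP reporter cells at 1000 cells/well, we pinned test compounds, stimulated with recombinant TGF-beta (500 pg/mL final) and measured total well GFP after 18 h.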
# HepG2 viability = HepG2 cytotoxicity, counter-screen for TGF-b inhibitors; HepG2 CAGA-GFP viability, ATP luminescence, 18 h; Potency, µM (titrated, usually from 46.1 µM), for the others: top-dose activity change, negative = cytotoxicity, hits mostly cytotoxic; actives 0.76% (n = 410,000); also: potency is read from the fitted curve at half-maximal effect
#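 CellTiter-Glo luminescence gave cytotoxicity after 18 hours at 37 degrees C. The cells were HepG2 CAGA-GFP in 1% FBS DMEM, stimulated with 500 pg/mL TGF-beta after compound addition. %Activity was normalised to no-cell wells (complete cell-killing) and DMSO (no toxicity), and curves were fitted and classified.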
# * = called active by the depositor; ? = inconclusive; . = not tested or not shown; [ ] = dose if it differs, or a comment. Hits are enriched below; roughly 19% of the tested compounds scored in any of these assays. Unless noted, calls follow the shape of the dose curve; as a rule, active = well fitted curve in the direction sought with a large enough effect; inconclusive = small, poorly fitted or top-dose-only effect, or another doubt; inactive = no such curve, though single readings can be large; an effect the other way counts as inactive or inconclusive.
SMILES,TDP1 block,DT40 TDP1 no CPT,IL-1B inflam inh,TDP1 cell CPT,TGFb inhibitor,HepG2 viability
O=S(=O)(NCCNCC=Cc1ccc(Br)cc1)c1cccc2cnccc12,.,14.1µM*,.,10µM*,?,-75.3%
Cc1ccc2nc(Nc3nc(CSc4nnnn4-c4ccccc4)cc(=O)[nH]3)nc(C)c2c1,1.5%,-98.1%,-12.5,-90.6%,-39.2%,8.0%
O=C(Nc1ccccc1Cl)c1cc(S(=O)(=O)N2CCCCC2)ccc1N1CCOCC1,-1.5%,23.1µM*,-22.9,?,-25.9%,-44.8%
COc1cc2c(cc1NC(=O)C(Cl)Cl)-c1ccc(NC(=O)C(Cl)Cl)cc1C2,.,8.2µM*,-97.2*,8.2µM*,4.47µM*,7.94µM*
Cc1nc(NCCO)c2nc(-c3ccccc3)n(CCN(C)C)c2n1,-1.5%,.,.,.,.,.
O=C(Nc1cccc(Cl)c1)Nc1nnc(CSCCOc2ccc(Cl)cc2)s1,2.7%,3.26µM*,-26.7,3.26µM*,?,-12.1%
CCOC(=O)C1=C(CN2CCN(c3ccc(Cl)cc3)CC2)NC(=O)NC1c1ccc(OC)cc1 (stereo not drawn),0.9%,25.9µM*,.,20.6µM*,-0.9%,-7.8%
CC(/C=C/c1ccc(C)o1)=C\C(=O)O,2.0%,18.4µM*,-18.4,11.6µM*,15.1%,-1.1%
O=S(=O)(c1cccc(Cl)c1)N1CCC(c2nc3ccccc3[nH]2)CC1,1.1%,18.4µM*,-13.5,20.6µM*,-14.1%,-18.7%
CCN(Cc1ccc(OC)c(F)c1)C(=O)/C=C/c1ccc(S(=O)(=O)N2CCOCC2)cc1,-5.2%,23.1µM*,-11.6,?,-26.5%,-33.6%
Cc1ccsc1/C=N/NC(=O)c1nnn(-c2nonc2N)c1-c1ccc2c(c1)OCO2,2.4%,-18.3%,-51.9*,?,-19.3%,1.3%
CCOC(=O)[C@@H]1[C@H]2COc3ccccc3[C@@H]2N2C(=O)N(c3ccc(Cl)cc3)C(=O)[C@]12C,.,-27.1%,-2.3,?,?,20.1%
O=C1C2C3c4ccccc4C(c4ccccc43)[C@@H]2C(=O)N1c1ccccn1 (stereo partly drawn),1.2%,20.6µM*,9.9,?,-8.3%,0.8%
CCOC(=O)c1c(C)[nH]c(C)c1S(=O)(=O)N1CCN(c2cccc(C)c2)C(C)C1 (stereo not drawn),5.8%,?,-6.7,?,-5.5%,-30.1%
O=C(/C=C/c1ccc(OC(F)F)cc1)Nc1cccc(S(=O)(=O)NC2=NCCCCC2)c1,3.6%,?,-80.9*,?,?,-14.2%
COc1cc(-c2nc3c4ccccc4nc(=S)n3[nH]2)cc(OC)c1OC,.,?,22.4,?,0.5%,1.9%
Cc1nn(C)cc1CN(C)C(=O)c1nn2c(c1Br)NC(c1cccs1)CC2C(F)(F)F (stereo not drawn),-2.6%,14.6µM*,30.9,?,-16.7%,-2.1%
COc1ccc(NC2CCCN(C(=O)c3ccccc3N3CCOCC3)C2)cc1OC (stereo not drawn),4.0%[56.1 µM],-17.2%,14.2,-21.7%,?,0.9%
COCCN=c1scc(-c2cc(OC)ccc2OC)n1/N=C/c1c[nH]c2ccccc12,10.3%,?,-50.2*,?,?,-35.0%
O=C(NCCc1ccccc1)c1ccc(-c2cccnc2)c2ccoc12,.,14.6µM*,-26.1,?,-0.9%,-27.6%
O=C(COC(=O)CNS(=O)(=O)c1c(F)cccc1F)NC(=O)NC1CCCCC1,1.0%[56.1 µM],18.4%,-11.4,-1.5%,10.9%,2.8%
CCOc1ccc(NC(=O)CSc2nc(-c3ccccc3)c3cc(OCC)ccc3n2)cc1,9.3%,?,.,14.6µM*,11.9%,3.7%
COCc1cc(=O)c2ccccc2o1,-0.4%,-5.2%,5.2,-16.9%,?,-18.2%
Nc1nc(NCCO)nc(N2CCCCCC2)c1[N+](=O)[O-],.,-4.0%,-16.8,-5.5%,-12.1%,1.3%
COc1ccc(C2Nc3ccccc3C(=O)N2Cc2ccccc2)cc1COc1ccc(NC(=O)c2ccccc2)cc1 (stereo not drawn),0.4%,.,.,.,.,.
SMILES,TDP1 block,DT40 TDP1 no CPT,IL-1B inflam inh,TDP1 cell CPT,TGFb inhibitor,HepG2 viability
COc1ccc(CC(=O)NCCCCc2ccccc2)cc1OC,.,?,-10.8,-3.4%,-25.0%,3.0%
CN(Cc1cnccn1)Cc1cn(Cc2ccccc2)nc1-c1ccc2c(c1)OCO2,.,-2.2%,29.5,10.3%,-3.6%,5.6%
COc1cccc(CC(=O)Nc2ccc3nc(Nc4cccc(C(F)(F)F)c4)cc(C)c3c2)c1,3.7%,18.4µM*,.,?,?,-40.3%
Cc1c(C(=O)NC(=S)Nc2ccccc2N2CCCC2)cccc1[N+](=O)[O-],6.9%,?,0.7,?,-20.8%,1.6%
CCOC(=O)CCCCCC(=O)Nc1ccc2c(c1)C(=O)N([C@H](C)CO)C[C@H](C)[C@H](CN(C)C(=O)C1CCCCC1)OCCCC[C@@H](C)O2,.,20.6µM*,20.3,?,-10.6%,-11.8%
COc1ccccc1NC(=O)CSc1nc2ccccc2nc1N1CC(C)OC(C)C1 (stereo not drawn),.,?,24.7,20.6µM*,-32.5%,-22.5%
CC(=O)C1=C(C)NC(SCC(=O)c2ccc(Cl)c(Cl)c2)=C(C#N)C1c1ccco1 (stereo not drawn),6.2%,?,-57.5*,?,26.7%,0.7%
CCOC(=O)n1c(=O)n(Cc2ccccc2C)c2ccccc21,-2.7%,?,-3.5,-27.9%,2.3%,19.6%
Cc1ccc(Nc2nc(N)nc(CN3CCCCCC3)n2)cc1,8.2%,?,-6.7,?,-2.7%,-23.0%
COc1cc(OC)cc(C(=O)Nc2ccc(C(=O)c3ccncc3)cc2)c1,4.7%,?,-24.3,?,-3.6%,-0.3%
Cc1cccc2sc(N3CCN(C(=O)c4cccs4)CC3)nc12,-4.2%,-28.2%,-77.6*,-15.1%,-9.5%,1.1%
CS(=O)(=O)N1CCCC(c2nc(-c3ccc(S(=O)(=O)NCc4ccccc4)cc3)no2)C1 (stereo not drawn),2.0%,10.3µM*,0.0,13µM*,-8.1%,-15.7%
Cc1ccc(S(=O)(=O)C(CNC(=O)COc2ccc(Cl)cc2)c2ccco2)cc1 (stereo not drawn),7.8%,?,.,23.1µM*,?,-8.8%
O=C(COc1ccc(S(=O)(=O)N2CCCC2)cc1Cl)NCc1cccnc1,3.2%,-23.0%,-2.8,-18.7%,0.1%,-18.0%
CCCCOc1ccccc1NC(=O)C=C(C)C,-2.3%,-10.4%,5.8,-23.9%,2.2%,-0.8%
CC(=O)c1cccc(NC(=O)CSc2nc(=O)n(Cc3ccco3)c3c2CCC3)c1,7.8%,?,.,-23.1%,-28.3%,4.0%
